± gives the standard deviation of the averaged measurements. The full ranking holds about 33,000 sequences; the median of “E-score (dimensionless, -0.5 to 0.5)” is about -0.049, and the highest 2% start at about 0.37. Only a selection was taken, and the highest values are over-represented in it overall.

The assay relates to T1, PmTbr T-box DNA-binding domain (GST fusion).
T1 sequence: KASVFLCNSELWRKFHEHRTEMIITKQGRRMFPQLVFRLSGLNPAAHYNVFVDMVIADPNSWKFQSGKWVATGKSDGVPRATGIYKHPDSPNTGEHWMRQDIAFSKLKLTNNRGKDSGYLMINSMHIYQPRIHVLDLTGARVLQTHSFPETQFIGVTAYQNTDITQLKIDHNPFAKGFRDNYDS
In words: PBM E-score of 8-mer (E-score (dimensionless, -0.5 to 0.5)); Tbr is Tbrain of the sea star Patiria miniata (Pm) or the sea urchin Strongylocentrotus purpuratus (Sp); higher = stronger binding preference. The conditions noted are these: the construct has about 5 more residues each side. As to the method: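 Universal protein-binding microarray (Agilent AMADID 016060, 60-bp probes with a 35-bp variable region) incubated with 200 nM GST-fused Patiria miniata Tbr T-box DNA-binding domain (residues 272-466) in PBS pH 7.5. Scored for every ungapped 8-mer (given with its reverse complement) by the Universal PBM Analysis Suite as E-score (modified Wilcoxon-Mann-Whitney enrichment, range -0.5 to 0.5; >0.45 counts as bound) and Z-score of median probe intensity. Two replicate arrays (datasets 1 and 2).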
Regarding AGACACAT, the “PBM E-score of 8-mer” value is 0.184 ± 0.0023.

Consider TAGAACGA, for which the “PBM E-score of 8-mer” value was -0.136 ± 0.028.

For the sequence CTGACAGC, the “PBM E-score of 8-mer” value was 0.289 ± 0.011.

As for GGGTGACA, the “PBM E-score of 8-mer” value amounted to 0.4543 ± 0.0023.

Take CGCGCTAA: the “PBM E-score of 8-mer” value turned out to be 0.369 ± 0.0084.

For CCGGCCCC, the “PBM E-score of 8-mer” value was -0.24 ± 0.058.

Consider TACAACGA, for which the “PBM E-score of 8-mer” value amounted to -0.18 ± 0.034.

On to TACCTCCA, for which the “PBM E-score of 8-mer” value amounted to -0.00358 ± 0.099.

As to CCTCTTAG, the “PBM E-score of 8-mer” value came to -0.103 ± 0.0023.

Turning to ATATGTCG, the “PBM E-score of 8-mer” value was 0.134 ± 0.029.

As for ACACCCCC, the “PBM E-score of 8-mer” value was found to be 0.379 ± 0.017.

Turning to ACTTGTAA, the “PBM E-score of 8-mer” value was 0.0472 ± 0.082.

Regarding ACACGTCA, the “PBM E-score of 8-mer” value was 0.361 ± 0.0048.

For ATGTCCAG, the “PBM E-score of 8-mer” value is -0.0643 ± 0.0044.

In the case of CTTGACCC, the “PBM E-score of 8-mer” value turned out to be -0.326 ± 0.035.

As to ACGGTGAG, the “PBM E-score of 8-mer” value is 0.12 ± 0.014.

AAGCGCGC: the “PBM E-score of 8-mer” value was 0.106 ± 0.015.

For the sequence CCACCTCA, the “PBM E-score of 8-mer” value is 0.229 ± 0.039.

Consider CACGTGAA, for which the “PBM E-score of 8-mer” value is 0.176 ± 0.044.

As for ATCATAGC, the “PBM E-score of 8-mer” value was 0.0043 ± 0.09.

With AGGTTTGG, the “PBM E-score of 8-mer” value is -0.19 ± 0.043.

Consider CGGTGTTA, for which the “PBM E-score of 8-mer” value amounted to 0.37 ± 0.0083.

ATCAGGTA: the “PBM E-score of 8-mer” value is -0.0936 ± 0.033.

GGTGATAA: the “PBM E-score of 8-mer” value worked out at 0.413 ± 0.018.

In the case of ACATTTGA, the “PBM E-score of 8-mer” value is 0.038 ± 0.044.

In the case of ATTGCGAA, the “PBM E-score of 8-mer” value stood at 0.27169 ± 0.00012.

As for ATGTGTGG, the “PBM E-score of 8-mer” value is 0.3184 ± 0.0012.

For the sequence ACGTGACT, the “PBM E-score of 8-mer” value amounted to 0.0526 ± 0.086.

Turning to AGATACTC, the “PBM E-score of 8-mer” value was -0.119 ± 0.09.

As to TCACACAA, the “PBM E-score of 8-mer” value was 0.414 ± 0.015.

In the case of AGTTCTTG, the “PBM E-score of 8-mer” value stood at -0.0105 ± 0.0029.

In the case of CCGCAGGC, the “PBM E-score of 8-mer” value is 0.000335 ± 0.0022.

For ACGGTGCT, the “PBM E-score of 8-mer” value came to 0.164 ± 0.072.

Regarding CGTGCCAA, the “PBM E-score of 8-mer” value amounted to 0.324 ± 0.0048.

As to ACTGACAT, the “PBM E-score of 8-mer” value amounted to 0.0983 ± 0.064.

On to GCTGACTA, for which the “PBM E-score of 8-mer” value was -0.0402 ± 0.059.

TATTCCGA: the “PBM E-score of 8-mer” value was -0.274 ± 0.013.

Take ATGTGATA: the “PBM E-score of 8-mer” value was 0.298 ± 0.048.

For the sequence CGGTGACG, the “PBM E-score of 8-mer” value was found to be 0.179 ± 0.047.

As for CGTCAACA, the “PBM E-score of 8-mer” value was 0.311 ± 0.036.

Consider TCAAATGA, for which the “PBM E-score of 8-mer” value is -0.203 ± 0.019.

Turning to AGTTCTGC, the “PBM E-score of 8-mer” value came out at -0.332 ± 0.0036.

Turning to CCTACCAG, the “PBM E-score of 8-mer” value was 0.00153 ± 0.031.

Consider CGTGTTAA, for which the “PBM E-score of 8-mer” value was 0.409 ± 0.029.

Take ACGTGACA: the “PBM E-score of 8-mer” value turned out to be 0.385 ± 0.023.

For CGATTCAC, the “PBM E-score of 8-mer” value was 0.143 ± 0.0046.

Regarding ACCTCCGA, the “PBM E-score of 8-mer” value amounted to 0.253 ± 0.033.

Turning to GCGAGAAA, the “PBM E-score of 8-mer” value was 0.356 ± 0.034.

With CGACACGA, the “PBM E-score of 8-mer” value turned out to be 0.183 ± 0.071.

For GGTGCGTA, the “PBM E-score of 8-mer” value was 0.2616 ± 0.00075.

In the case of CCTAGAGG, the “PBM E-score of 8-mer” value was -0.0482 ± 0.018.

CCACGTAC: the “PBM E-score of 8-mer” value was 0.0376 ± 0.016.

As to CGGCGAAA, the “PBM E-score of 8-mer” value is -0.1403 ± 0.00085.

In the case of GCTTCACC, the “PBM E-score of 8-mer” value worked out at 0.0106 ± 0.012.

On to ATTGTCGC, for which the “PBM E-score of 8-mer” value was found to be 0.292 ± 0.024.

ATTCAGAG: the “PBM E-score of 8-mer” value is -0.13 ± 0.0013.

CGTGACCA: the “PBM E-score of 8-mer” value is 0.259 ± 0.018.

As to GGTCAACA, the “PBM E-score of 8-mer” value was 0.123 ± 0.0043.

Consider AAATAGGT, for which the “PBM E-score of 8-mer” value was 0.0404 ± 0.07.

Regarding ACTGACAC, the “PBM E-score of 8-mer” value came to 0.379 ± 0.012.

Turning to ACAGTGTC, the “PBM E-score of 8-mer” value is 0.238 ± 0.0038.

For AATGTTAT, the “PBM E-score of 8-mer” value is -0.00229 ± 0.038.

In the case of AATGGTCG, the “PBM E-score of 8-mer” value was -0.249 ± 0.14.

Regarding ATCGCGCC, the “PBM E-score of 8-mer” value is 0.368 ± 0.016.

Consider ACCCCTCT, for which the “PBM E-score of 8-mer” value came out at -0.0694 ± 0.019.

Consider GAGGTGTA, for which the “PBM E-score of 8-mer” value turned out to be 0.44018 ± 0.00028.

AGGTGCCA: the “PBM E-score of 8-mer” value was 0.4761 ± 0.0036.

As for CTTAAGGC, the “PBM E-score of 8-mer” value was -0.0813 ± 0.065.

For the sequence GCCACCTA, the “PBM E-score of 8-mer” value was 0.336 ± 0.033.

Regarding GAGTGTTA, the “PBM E-score of 8-mer” value is 0.385 ± 0.012.

Take CTATAGAA: the “PBM E-score of 8-mer” value came to -0.129 ± 0.058.

Take CTGTGTGC: the “PBM E-score of 8-mer” value is -0.0563 ± 0.038.

For the sequence TAAGGTGA, the “PBM E-score of 8-mer” value is 0.3578 ± 0.00067.

Take CACTTGCG: the “PBM E-score of 8-mer” value is 0.376 ± 0.019.

Take ACGAAACG: the “PBM E-score of 8-mer” value was 0.16 ± 0.01.

For the sequence CGCAGGCC, the “PBM E-score of 8-mer” value is -0.171 ± 0.036.

For the sequence ACGGTGCA, the “PBM E-score of 8-mer” value was 0.0807 ± 0.013.

For ATTATTCG, the “PBM E-score of 8-mer” value was -0.0471 ± 0.044.

Turning to GAGAACCC, the “PBM E-score of 8-mer” value is -0.0803 ± 0.011.

With GATACTTA, the “PBM E-score of 8-mer” value stood at -0.121 ± 0.055.

For AGTTGTTA, the “PBM E-score of 8-mer” value is 0.388 ± 0.011.

In the case of CTAGGTGC, the “PBM E-score of 8-mer” value came out at 0.403 ± 0.008.

Regarding AACACGGT, the “PBM E-score of 8-mer” value amounted to 0.133 ± 0.049.

As for CTCCCGTA, the “PBM E-score of 8-mer” value was -0.1898 ± 0.001.

In the case of AATAGACT, the “PBM E-score of 8-mer” value was -0.175 ± 0.072.

As to GCTGACAA, the “PBM E-score of 8-mer” value was 0.2795 ± 0.00061.

With ATGCCAGC, the “PBM E-score of 8-mer” value was -0.0462 ± 0.0027.
